A549 tox: counter-screen for Nrf2 inhibitors: cytotoxicity in A549 cells | A549 ARE-Fluc cells, CellTiter-Fluor viability, 18-24 h | Potency, µM (top dose mostly 46 µM), actives largely listed as inhibitors | 390,000 tested, 0.16% active | AID 504648
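Cytotoxicity counterscreen: CellTiter-Fluor fluorescence was measured in A549 ARE_Fluc cells after 18-24 h of compound exposure in a concentration series. The subsequent BugLite luminescent read reports ARE-luciferase activity.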
Nrf2 activator: activators of Nrf2 (ARE) signaling; 410,000 tested, 0.31% active; AREc32 ARE-luciferase reporter (MCF7-derived line), luminescence, 24 h; Potency, µM (doses to about 46.1 µM), most hits filed as activators; AID 624171; note: nearly all actives have a fitted effect of over 65% in size
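Cells of the AREc32 ARE-luciferase line are plated in OPTI-MEM containing 5% FBS and left overnight at 37 deg C. Compounds are pinned in, incubation continues 24 hr, and firefly luciferase signal is then measured.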
IL2 activator: activators of IL-2; IL-2 activation reporter assay, cell-based qHTS; stimulated with anti-CD3/CD4/CD28 beads; in transgenic mouse T cells; activation, % (series mostly up to about 46 µM); 360,000 tested, 0.065% active; in the data active = activation above about 50%; inconclusive = mostly about 30% to 49%
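First, unstimulated transgenic mouse T cells were exposed to compound for 60 min. Next, anti-CD3/anti-CD4-coated beads with anti-CD28 were added. Finally, after 18 h at 37 degrees C, EGFP and DsRed were imaged.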
Nrf2 inh: inhibitors of Nrf2 signaling. AID 504444. 360,000 tested, 2.1% active. Potency, µM (top dose mostly 46 µM), actives largely listed as inhibitors. A549 ARE-Fluc reporter, luciferase luminescence, 18-24 h; note: nearly all actives have a fitted effect of over 60% in size
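A549 ARE_Fluc cells, 5000/well, 5% FBS OPTI-MEM; compounds in dose-response, 18-24 h at 37 °C/5% CO2; CellTiter-Fluor viability read (Ex 405/Em 525), then BugLite luciferase luminescence = Nrf2 activity.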
Of the large screens only hits and unclear results are named; the others gave an inactive call. A selection: hits, their analogues and other compounds. The true share with any hit is near 2.3%. Unless noted, calls come from the whole dose curve; as a rule, active = well fitted curve in the direction sought with a large enough effect; inconclusive = small, poorly fitted or top-dose-only effect, or another doubt; inactive = no such curve, though single readings can be large; an effect the other way counts as inactive or inconclusive.

Cc1ccc(NC(=O)CN2C(=O)c3ccccc3Sc3ccc(C(=O)N4CCOCC4)cc32)cc1F	none (no result: IL2 activator, Nrf2 inh)
CN(CC(=O)Nc1ccc(Cl)cc1)C(=O)c1cccc(S(=O)(=O)N2CCN(Cc3ccccc3)CC2)c1	A549 tox inconclusive, Nrf2 inh 13µM
COc1ccc(S(=O)(=O)Nc2cccc3c2O[C@H](CN(C)Cc2ccc(-c4ccccc4)cc2)[C@@H](C)CN([C@H](C)CO)C3=O)cc1	none
COc1ccc(N2CCN(C(=O)CSc3nc4ccccc4nc3Cc3ccc(Cl)cc3)CC2)cc1	none (no result: IL2 activator, Nrf2 inh)
O=C(c1ccc(S(=O)(=O)Nc2ccccc2)cc1)N1CCCC(C(F)(F)F)C1 (stereo not given)	A549 tox inconclusive, Nrf2 inh 26µM
CC[C@]12c3[nH]c4cc(-c5ccco5)ccc4c3CCN1C(=O)[C@@H](CC(=O)NC/C=C(\C)CCC=C(C)C)C[C@@H]2C(=O)N1CCN(C(=O)c2ccco2)CC1	Nrf2 inh inconclusive
CC(C)Oc1ncnc2c1[nH]c1ccccc12	Nrf2 inh 8.2µM
CCN(CC)C(=O)[C@H]1C[C@H](CC(=O)NCc2cccc(C(F)(F)F)c2)C(=O)N2CCc3c([nH]c4cc(-c5ccco5)ccc34)[C@]12C	A549 tox inconclusive, Nrf2 inh 18.4µM
COc1cc(NC(=O)N2CCC(CN3CCCC3)CC2)cc(OC)c1OC	none (no result: IL2 activator)
CCOC(=O)N1CCN(C(=O)c2ccc(S(=O)(=O)Nc3ccc(C)cc3)cc2)CC1	Nrf2 inh 10µM
CCOC(=O)c1c(C)[nH]c(C)c1S(=O)(=O)N1CCCC(C(=O)Nc2ccc(C)c(N(C)C)c2)C1 (stereo not given)	none (no result: IL2 activator)
Cc1nc(C(C)Nc2ncnc3ccc(-c4ccc5c(c4)OCO5)cc23)cs1 (stereo not given)	none (no result: Nrf2 activator, IL2 activator)
CCCN(CCC)c1nc(-c2ccccn2)nc2ccccc12	Nrf2 inh 18µM
O=C1OCC2=C1C(c1ccc(F)cc1)Sc1ccccc1N2 (stereo not given)	none
O=C(NC1CCCCCC1)C1CCN(C(=O)N2CCOc3ccccc32)CC1	none (no result: IL2 activator)
Cc1cccn2c(=O)c(C(=O)NC(C)c3ccccc3)c(O)nc12 (stereo not given)	A549 tox inconclusive, Nrf2 inh 6.5µM (no result: IL2 activator)
Clc1ccc2c(NCc3ccccn3)ncnc2c1	Nrf2 activator 6.3µM (no result: Nrf2 inh)
C[C@H](CO)N1C[C@H](C)[C@@H](CN(C)S(=O)(=O)c2ccc(F)cc2)Oc2c(NC(=O)Nc3ccc(C(F)(F)F)cc3)cccc2C1=O	Nrf2 inh 18µM
CCN1CCc2c(sc(-n3cccc3)c2C(C)NC(=O)Nc2ccccc2C)C1 (stereo not given)	Nrf2 inh inconclusive (no result: IL2 activator)
CCc1ccc(-c2cc(C(=O)N/N=C/c3c[nH]c4ccccc34)[nH]n2)cc1	Nrf2 inh inconclusive
COc1ccc(S(=O)(=O)Nc2cc(C(=O)NC3CCCCCC3)ccc2N2CCOCC2)cc1	Nrf2 inh 18µM
C(=N\c1ncnc2sccc12)/NOCc1ccccc1	none (no result: Nrf2 inh)
COc1ccc(CCNC(=O)c2ccc(CS(=O)(=O)c3ccc(C)cc3)o2)cc1OC	Nrf2 inh 20.6µM
O=C(Nc1ccccc1F)c1ccc(-c2cccc([N+](=O)[O-])c2)o1	Nrf2 activator 1.4µM, Nrf2 inh inconclusive
CCOc1ccc(NC(=O)CC2C(=O)N(c3ccccc3)C(=O)N2Cc2ccc3c(c2)OCO3)cc1 (stereo not given)	none (no result: IL2 activator)
COc1ccccc1Nc1nc2ccccc2[nH]1	none (no result: Nrf2 inh)
FC(F)(F)c1cc(-c2ccco2)nc(NCc2ccco2)n1	Nrf2 activator 10µM
O=c1cc(-c2cccs2)oc2ccc(Cl)cc12	Nrf2 activator 11µM, Nrf2 inh inconclusive
COc1ccc(S(=O)(=O)Nc2cccc3c2O[C@H](CN(C)Cc2ccc(Oc4ccccc4)cc2)[C@@H](C)CN([C@H](C)CO)C3=O)cc1	Nrf2 inh 16µM
COc1ccc(Cc2noc(CN3CCN(c4ccc(Cl)cn4)CC3)n2)cc1OC	Nrf2 inh 26µM
CCn1c(=O)c(C)nn2c3ccccc3nc12	none (no result: Nrf2 inh)
COc1ccc(NC(=S)NCc2ccccc2Cl)c(OC)c1	Nrf2 inh 23µM
O=C(COc1ccccc1C(=O)Nc1ccccc1)c1ccc(Br)cc1	A549 tox inconclusive, Nrf2 inh 21µM
CCOc1ccc(NC(=O)CSc2nnc3c(n2)[nH]c2ccc(S(=O)(=O)N(C)C)cc23)cc1	none (no result: Nrf2 activator, IL2 activator)
CC(C)Oc1ccc(CNS(=O)(=O)c2csc(C(N)=O)c2)cc1	Nrf2 inh 15µM
CC(=O)NCCCN(Cc1ccc(Cl)c(Cl)c1)c1ccc(Br)cn1	Nrf2 inh inconclusive (no result: Nrf2 activator, IL2 activator)
CC(C)OCCCNC(=O)c1ccc2c(c1)NC(=O)c1ccccc1S2	Nrf2 inh 21µM
COc1cc(/C=C2\CC/C(=C\c3ccc(OCCO)c(OC)c3)C2=O)ccc1OCCO	Nrf2 activator inconclusive, IL2 activator 162.9
Cc1cccc(NC(=O)CN2CCc3cc4c(cc3C2C)OCCCO4)c1 (stereo not given)	Nrf2 inh 23µM
COc1ccc(NC(=O)CN(C)C(=O)C2(c3ccccc3)CCCC2)cc1	Nrf2 inh 8.2µM
CCOC(=O)N1CC=C2C(C#N)=C(N)C(C#N)(C#N)[C@H](c3ccc(OC(C)C)c(OCC)c3)[C@H]2C1	none (no result: Nrf2 inh)
COc1ccc(-c2nn(CC(=O)NCCc3ccccc3)c(=S)n2C)cc1	Nrf2 inh inconclusive
CN(C)C(=O)CCc1ccc2c3c([nH]c2c1)[C@]1(C)[C@@H](C(=O)N2CCOCC2)C[C@H](CC(=O)NCC24CC5CC(CC(C5)C2)C4)C(=O)N1CC3	none
CCC(=O)N1CCc2cc(Br)cc(S(=O)(=O)N3CCC(C(=O)NC(C)(C)C)CC3)c21	none
COC(=O)c1c(NC(=O)c2nc(SCc3cccc(C)c3)ncc2Cl)sc2c1CCCC2	none (no result: IL2 activator)
COc1ccc(-c2cc(C(F)(F)F)n3nc(C(=O)NCC45CC6CC(CC(C6)C4)C5)cc3n2)cc1OC	none (no result: IL2 activator)
COc1ccc(C(=O)N(Cc2ccccc2)Cc2ccccc2)cc1COc1ccc(NC(C)=O)cc1	Nrf2 inh inconclusive (no result: Nrf2 activator, IL2 activator)
O=C(CCN1CCN(c2ccccc2)CC1)N/N=C/c1ccc([N+](=O)[O-])o1	A549 tox inconclusive, Nrf2 inh 21µM
Cc1cc2c(cc1S(=O)(=O)N(C)CC(=O)Nc1cccc(C#N)c1)OCC(=O)N2	none (no result: IL2 activator, Nrf2 inh)
CC[N+](CC)(CC#Cc1ccccc1)CC#Cc1ccccc1	Nrf2 inh 15µM
CCOc1ccc(/C=C/C(=O)c2cc(Br)ccc(=O)c2O)cc1	Nrf2 inh 16µM
COc1ccc2c(c1)[nH]c1c(N3CCN(Cc4ccc5c(c4)OCO5)CC3)ncnc12	Nrf2 inh 13µM
CCOC(=O)c1ccc(N2C(=O)c3n[nH]c(C)c3C2c2ccc(OC)cc2OC)cc1 (stereo not given)	A549 tox inconclusive, Nrf2 inh 18µM
COc1cc(/C=C2\SC(=S)N(CCC(=O)NC3CCCC3)C2=O)cc(OC)c1OC	Nrf2 inh inconclusive
N/C(=N\OC(=O)c1cccc2ccccc12)c1cccnc1	Nrf2 activator 2µM, Nrf2 inh inconclusive
c1ccc(-c2nc(-c3ccncc3)no2)cc1	Nrf2 activator 11µM, Nrf2 inh inconclusive
COC(=O)Nc1ccc(S(=O)(=O)N2CCCC(C(=O)N3CCCCC3)C2)cc1 (stereo not given)	Nrf2 inh 16.4µM
C=C1C(=O)[C@]23C[C@H]1CC[C@H]2[C@]1(C)[C@@H](OC(C)=O)CC[C@@](C)(C(=O)O)[C@H]1C[C@@H]3O	Nrf2 activator inconclusive (no result: A549 tox, Nrf2 inh)
CC(=O)c1cccc(NC(=O)c2cnn(-c3cccc(C)c3)c2-n2cccc2)c1	Nrf2 inh inconclusive (no result: IL2 activator)
COc1ccc(C2Nc3ccccc3C(=O)N2c2ccc(Cl)cc2)cc1COc1ccc(NC(C)=O)cc1 (stereo not given)	Nrf2 inh inconclusive (no result: Nrf2 activator, IL2 activator)
Fc1cccc(F)c1/C=C/c1ccc2ccccc2n1	Nrf2 activator inconclusive, Nrf2 inh inconclusive

Source: PubChem (National Center for Advancing Translational Sciences (NCATS))
